Laboratory results from PubChem BioAssay (NCI).
About 79,000 compounds went through this panel and 15% of them were active in at least one assay; those are over-represented in the sample as a whole. Unmarked numbers belong to inactive results. Calls of active or inactive are those of the source. No stated cut-off is given here; in the data, active means growth inhibition above about 70%; inactive means the rest. Residues, ends and D or L forms follow the SMILES beside them. *: point of attachment. Fmoc = O=C(OCC1c2ccccc2-c2ccccc21)*; Boc = CC(C)(C)OC(=O)*

Assay: NCI Yeast Anticancer Drug Screen. Data for the sgs1 mgt1 strain (AID 161);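 further: 0% = growth of cultures given vehicle only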
Conditions: S. cerevisiae sgs1 mgt1 strain, at 50.0 µM (retest, dose inferred, filed as 5.0), hits give high values
Outline: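 Read-out: growth inhibition vs vehicle controls. Cells: mutant yeast strain deficient in DNA damage repair.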

Structure (SMILES) | growth inhibition
CC(C)C(=O)CC(Sc1ccc(N)cc1)c1ccccc1 (stereo not given) | 87% (active)
CC(C)OP(=O)(OC(C)C)/C(Cl)=N/Nc1ccc([N+](=O)[O-])cc1 | 74% (active)
O=[N+]([O-])c1cc(Cl)ccc1S(=O)(=O)c1ccc(Cl)cc1[N+](=O)[O-] | 91% (active)
CCCCCCNCCCNc1c2cc(OC)ccc2nc2cccc([N+](=O)[O-])c12 | 97% (active)
N#CCC(=O)N/N=C(\c1ccccc1)C(c1ccccc1)C1(O)C(=O)Nc2c(Cl)ccc(Cl)c21 (stereo not given) | 39%
CN(C)CCNCCCNc1c2ccccc2nc2cccc([N+](=O)[O-])c12 | 95% (active)
CCC[CH2][Ge]([CH2]CCC)([CH2]CCC)[O]C(=O)C(O)c1ccccc1 (stereo not given) | 97% (active)
COc1ccc(-c2cc(-c3cc(C)cc(Cl)c3O)nc3[nH]c(=S)[nH]c(=S)c23)cc1 | 68%
O=[N+]([O-])c1ccc(/C=C\c2ccc3c(c2)OCO3)c([N+](=O)[O-])c1 | 88% (active)
O=C1c2ccccc2N2OC3(N4CCCC4)CCCCC3C12c1ccccc1 (stereo not given) | -18%
CC(C)OC(=O)NNc1cc(Cl)ccc1Cl | 48%
Cc1oc2ccccc2c(=O)c1Cn1nnc2ccccc21 | 22%
CC1(C)OC(=O)C(=Cc2ccc([N+](=O)[O-])s2)C(=O)O1 | 100% (active)
CCN(CC)CCCNc1ccc([N+](=O)[O-])c2nc3ccc(OC)cc3c(NCCCN(CC)CC)c12 | 20%
COc1cccc(/C=C2\S/C(=N/Nc3nc(-c4ccc([N+](=O)[O-])cc4)cs3)NC2=O)c1O | 76% (active)
OC(Cc1cccc2ccccc12)CN1CCC(c2ccccc2)CC1 (stereo not given) | 41%
C1=CCN([B-](c2ccccc2)[C+]2CCCCC2)C=C1 | 92% (active)
O=[N+]([O-])c1cc[n+]([O-])c(Cl)c1 | 99% (active)

Structure (SMILES) | growth inhibition
CCCNC(=O)OCc1c(COC(=O)NCCC)c(-c2ccc(Cl)c(Cl)c2)n2c1CCC2 | 67%
CC1(C)CC(=O)C(C(=O)Nc2cccs2)=C(O)C1 | 61%
O=C(NO)c1coc2ccccc2c1=O | 13%
COc1ccc(C(C)c2cc3c(cc2OCC(C)=O)OCO3)cc1 (stereo not given) | 35%
O=S(=O)(c1ccccc1)N1CN2CN(C1)CN(S(=O)(=O)c1ccccc1)C2 | 4%
CC1=NN(C(=O)c2ccccc2O)C(=O)/C1=C/c1ccco1 | 90% (active)
O=C1C=C(Br)C(=O)c2ccccc21 | 99% (active)
C[N+](C)([O-])CCCNc1c2ccccc2nc2cccc([N+](=O)[O-])c12 | 89% (active)
Cc1cccc2c(NCCCN(C)C)c3c([N+](=O)[O-])ccc(C)c3nc12 | 46%
OC1(c2ccccc2)C2CC=CC2C1(c1ccccc1)c1ccccc1 (stereo not given) | 70% (active)
C[n+]1c(-c2ccc(/C=N/NC(=O)c3ccc(C(=O)N/N=C/c4ccc(-c5cn6ccccc6[n+]5C)cc4)cc3)cc2)cn2ccccc21 | 62%
CCN(CC)CCC(=O)Nc1ccc2sc3ccccc3c(=O)c2n1 | -2%
O=[N+]([O-])c1ccc2nc(=S)[nH]n2c1 | 22%
O=C(c1ccccc1)[C@H]1Nc2ccc(Cl)cc2[C@H]2OCCC[C@@H]12 | 33%
COc1cc([N+](=O)[O-])c2ncccc2c1Br | 41%
O=S(=O)(c1cccc(C(F)(F)F)c1)N1c2ccccc2-n2cccc2C1c1cccnc1 (stereo not given) | 98% (active)
CC(C)(C)OC(=O)NCCCCC(NC(=O)C(Cc1c[nH]c2ccccc12)NC(=O)OCC1c2ccccc2-c2ccccc21)C(=O)O (stereo not given) (Fmoc-Trp-Lys(Boc)-OH; configuration not given here) | 21%

Same assay, conditions: S. cerevisiae sgs1 mgt1 strain, at 50.0 µM, hits give high values

Structure (SMILES) | growth inhibition
CC(C)C(=O)CC(Sc1ccc(N)cc1)c1ccccc1 (stereo not given) | 53%
CC(C)OP(=O)(OC(C)C)/C(Cl)=N/Nc1ccc([N+](=O)[O-])cc1 | 90.8% (active)
O=[N+]([O-])c1cc(Cl)ccc1S(=O)(=O)c1ccc(Cl)cc1[N+](=O)[O-] | 84.3% (active)
CCCCCCNCCCNc1c2cc(OC)ccc2nc2cccc([N+](=O)[O-])c12 | 95.7% (active)
N#CCC(=O)N/N=C(\c1ccccc1)C(c1ccccc1)C1(O)C(=O)Nc2c(Cl)ccc(Cl)c21 (stereo not given) | 51.8%
CN(C)CCNCCCNc1c2ccccc2nc2cccc([N+](=O)[O-])c12 | 79.7% (active)
CCC[CH2][Ge]([CH2]CCC)([CH2]CCC)[O]C(=O)C(O)c1ccccc1 (stereo not given) | 89.5% (active)
COc1ccc(-c2cc(-c3cc(C)cc(Cl)c3O)nc3[nH]c(=S)[nH]c(=S)c23)cc1 | 84.8% (active)
O=[N+]([O-])c1ccc(/C=C\c2ccc3c(c2)OCO3)c([N+](=O)[O-])c1 | 78.6% (active)
O=C1c2ccccc2N2OC3(N4CCCC4)CCCCC3C12c1ccccc1 (stereo not given) | 74.7% (active)
CC(C)OC(=O)NNc1cc(Cl)ccc1Cl | 44.2%
Cc1oc2ccccc2c(=O)c1Cn1nnc2ccccc21 | 16.9%
CC1(C)OC(=O)C(=Cc2ccc([N+](=O)[O-])s2)C(=O)O1 | 90% (active)
CCN(CC)CCCNc1ccc([N+](=O)[O-])c2nc3ccc(OC)cc3c(NCCCN(CC)CC)c12 | 13%
COc1cccc(/C=C2\S/C(=N/Nc3nc(-c4ccc([N+](=O)[O-])cc4)cs3)NC2=O)c1O | 95.7% (active)
OC(Cc1cccc2ccccc12)CN1CCC(c2ccccc2)CC1 (stereo not given) | 71.2% (active)
C1=CCN([B-](c2ccccc2)[C+]2CCCCC2)C=C1 | 99.2% (active)
O=[N+]([O-])c1cc[n+]([O-])c(Cl)c1 | 99.8% (active)

Structure (SMILES) | growth inhibition
CCCNC(=O)OCc1c(COC(=O)NCCC)c(-c2ccc(Cl)c(Cl)c2)n2c1CCC2 | 50.7%
CC1(C)CC(=O)C(C(=O)Nc2cccs2)=C(O)C1 | 93.3% (active)
O=C(NO)c1coc2ccccc2c1=O | 62%
COc1ccc(C(C)c2cc3c(cc2OCC(C)=O)OCO3)cc1 (stereo not given) | 9.55%
O=S(=O)(c1ccccc1)N1CN2CN(C1)CN(S(=O)(=O)c1ccccc1)C2 | -5.55%
CC1=NN(C(=O)c2ccccc2O)C(=O)/C1=C/c1ccco1 | 87.3% (active)
O=C1C=C(Br)C(=O)c2ccccc21 | 99.2% (active)
C[N+](C)([O-])CCCNc1c2ccccc2nc2cccc([N+](=O)[O-])c12 | 83.2% (active)
Cc1cccc2c(NCCCN(C)C)c3c([N+](=O)[O-])ccc(C)c3nc12 | 96.8% (active)
OC1(c2ccccc2)C2CC=CC2C1(c1ccccc1)c1ccccc1 (stereo not given) | 11.1%
C[n+]1c(-c2ccc(/C=N/NC(=O)c3ccc(C(=O)N/N=C/c4ccc(-c5cn6ccccc6[n+]5C)cc4)cc3)cc2)cn2ccccc21 | 70.7% (active)
CCN(CC)CCC(=O)Nc1ccc2sc3ccccc3c(=O)c2n1 | 31.8%
O=[N+]([O-])c1ccc2nc(=S)[nH]n2c1 | 23.9%
O=C(c1ccccc1)[C@H]1Nc2ccc(Cl)cc2[C@H]2OCCC[C@@H]12 | 40.5%
COc1cc([N+](=O)[O-])c2ncccc2c1Br | 25.1%
O=S(=O)(c1cccc(C(F)(F)F)c1)N1c2ccccc2-n2cccc2C1c1cccnc1 (stereo not given) | 96.8% (active)
CC(C)(C)OC(=O)NCCCCC(NC(=O)C(Cc1c[nH]c2ccccc12)NC(=O)OCC1c2ccccc2-c2ccccc21)C(=O)O (stereo not given) (Fmoc-Trp-Lys(Boc)-OH; configuration not given here) | 36.1%
